Compound activity (PubChem)
KB-V1 cytotox: kills drug-selected multidrug resistant KB-V1 cells. KB-V1 MDR cells viability, CellTiter-Glo, 72 h. Potency, µM (series often up to 46.1 µM), most hits filed as cytotoxic. 400,000 tested, 3.4% active. AID 1347076; also: potency is read from the fitted curve at half-maximal effect; % is scaled to controls: 0 for no effect and ±100 for the full control effect; nearly all actives have a fitted effect of over 60% in size
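Cytotoxicity via CellTiter-Glo luminescence after 72 h compound exposure at 37 degrees C. Cells: drug-selected KB-V1 line, DMEM phenol-red free plus 10% FBS. Compounds tested at multiple concentrations; normalized data fitted to concentration-effect curves.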
D3 ag: activates the human D3 dopamine receptor | P35462 | D3R DiscoveRx beta-arrestin cells, luminescence, 90 min | max activation, % | 410,000 tested, 0.58% active | AID 652048; in the data active = max activation above about 30%; also: 0% is about no effect
Target sequence (P35462 whole entry, looked up): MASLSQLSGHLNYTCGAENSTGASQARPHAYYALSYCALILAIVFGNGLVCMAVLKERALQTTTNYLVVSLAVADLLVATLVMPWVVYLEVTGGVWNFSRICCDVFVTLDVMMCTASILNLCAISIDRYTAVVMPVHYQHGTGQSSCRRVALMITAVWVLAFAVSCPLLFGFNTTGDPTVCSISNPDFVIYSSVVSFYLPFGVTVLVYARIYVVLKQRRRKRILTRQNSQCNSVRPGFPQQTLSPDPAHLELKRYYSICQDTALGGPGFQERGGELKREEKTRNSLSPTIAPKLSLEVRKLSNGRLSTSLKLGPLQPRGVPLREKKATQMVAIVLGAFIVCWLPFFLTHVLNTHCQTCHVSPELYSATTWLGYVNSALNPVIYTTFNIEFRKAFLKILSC
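Agonist mode: compounds and dopamine controls were applied to plated cells for 90 min at 37 degrees C after an overnight attachment at 1500 cells/well. Luminescent read-out followed 30 - 60 minutes at room temperature with DiscoveRx detection reagent.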
KB-3-1 cytotox: KB-3-1 parental cell cytotoxicity | KB-3-1 viability, CellTiter-Glo ATP luminescence, 72 h | Potency, µM (top dose mostly 46.1 µM), most hits filed as cytotoxic | 400,000 tested, 1.4% active; also: potency is read from the fitted curve at half-maximal effect; % is scaled to controls: 0 for no effect and ±100 for the full control effect; nearly all actives have a fitted effect of over 60% in size
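72 h, 37 °C compound treatment of KB-3-1 parental cells; CellTiter-Glo added, 10 min, luminescence read. Data corrected against DMSO-only plates and normalized before curve fitting.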
D3 antag: blocks the human D3 dopamine receptor; D3R cells, DiscoveRx beta-arrestin luminescence, antagonist mode; active compounds read low; max response, negative = inhibition, %; 360,000 tested, 2.5% active; in the data active = max response below about -50%; inconclusive = no clear call, values can overlap the other calls; also: % is scaled to controls: 0 for no effect and ±100 for the full control effect
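Cells plated overnight at 1500 cells/well, then exposed to library compounds with dopamine controls for 90 minutes at 37 degrees C. DiscoveRx reagent added for 30–60 minutes at room temperature; luminescence read, quantitative HTS format.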
MCF10A rerep: induces DNA re-replication in MCF 10a normal breast cells | 350,000 tested, 2.9% active | MCF 10A DNA re-replication, Hoechst nuclear intensity, 48 h | Potency, µM (highest dose often 46.1 µM), inactives show at the highest dose activity, positive = re-replication, actives largely listed as activators; also: potency is read from the fitted curve at half-maximal effect; % of control where 0% means no effect; nearly all actives have a fitted effect of over 50% in size
SW480 rerep: DNA re-replication induction in SW480 cells; SW480 DNA re-replication, Hoechst DNA content imaging, 48 h; Potency, µM (titrated, usually from 46.1 µM), for inactives: at the top dose re-replication activation, most hits filed as activators; 340,000 tested, 1.8% active; AID 624297; also: potency is read from the fitted curve at half-maximal effect; % of control where 0% means no effect; nearly all actives have a fitted effect of over 55% in size
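Treated cells incubate 48 hr (37 C, 5% CO2), are stained 40 min with Hoechst, and nuclear fluorescence is enumerated; a rise in nuclei with high DNA signal marks re-replication.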
* marks the source's active call; other numbers are inactive results; i = inactive; ? = inconclusive; nt = not tested or not shown; ! = not confirmed by another sample. Rows were chosen to be rich in hits. Some 8.9% of all compounds tested hit in one or more screens of this group. Unless noted, calls follow the shape of the dose curve; as a rule, active = well fitted curve in the direction sought with a large enough effect; inconclusive = small, poorly fitted or top-dose-only effect, or another doubt; inactive = no such curve, though single readings can be large; an effect the other way counts as inactive or inconclusive.

SMILES	KB-V1 cytotox	D3 ag	KB-3-1 cytotox	D3 antag	MCF10A rerep	SW480 rerep
CCOc1cccc(C(=O)Nc2ccc(N(CC)CC)cc2)c1	i	-1	?	-14	18µM*	18µM*
O=[N+]([O-])c1ccc(OC(F)F)c(/C=N/n2cnnc2)c1	?	7	?	7	0%	3.3µM*
CC(=O)Nc1cc(-c2cccc(C(=O)NCCN(C)C)c2)cn2c(-c3ccc(S(C)(=O)=O)cc3)cnc12	i	1	i	-8	nt	nt
Cc1ccc(Nc2nc3ccccc3nc2Nc2c(C)n(C)n(-c3ccccc3)c2=O)cc1	?	7	i	-5	1.8µM*	-4%
Cc1ccc(C)c(NC(=S)NC(NC(=O)Cc2ccccc2)C(Cl)(Cl)Cl)c1 (stereo not drawn)	?	-15	i	?	-3%	20%
Cn1c(C(=O)OC(C(=O)NCc2ccco2)c2ccncc2)cc2sccc21 (stereo not drawn)	3.7µM*	0	i	13	3%	10%
O=C(COc1ccccc1Br)N1CCN(c2ccccc2)CC1	18µM*	-17	i	?	14%	7%
CCCNCC1COc2ccccc2O1 (stereo not drawn)	i	-44	i	-70*	3%	-1%
O=[N+]([O-])c1ccc(Cl)c(/C=N/N2CCN(c3ccccc3)CC2)c1	i	-1	i	-19	6%	3%
O=S(=O)([N-]c1nc2ccccc2nc1-n1cc[n+](Cc2ccccc2)c1)c1ccccc1	i	6	i	1	6.5µM*	?
Cc1cccc(-c2noc(CN(C(=O)c3ccccc3Cl)C(C)C)n2)c1	nt	10	nt	nt	nt	nt
COc1ccc(NC(=O)CSC2=Nc3ccccc3C3=NC(CCC(=O)NC4CCCCC4)C(=O)N23)cc1Cl (stereo not drawn)	i	5	i	nt	nt	nt
O=C1c2ccccc2S(=O)(=O)N1Cc1cc(=O)n2ccsc2n1	i	-5	i	-76*	-3%	-2%
Cn1cc(C(=O)O)c(=O)c2cc(S(=O)(=O)N3CCOCC3)ccc21	?	-11	?	nt	nt	nt
Cc1[nH]c(C)c(C(=O)/C=C/c2ccc([N+](=O)[O-])cc2)c1C	i	-2	?	42	12µM*	?
O=C(C[n+]1cccc(Br)c1)c1cccc([N+](=O)[O-])c1	i	nt	i	nt	nt	nt
Cc1cc(/C([O-])=C(/C(=S)Nc2ccccc2)[n+]2ccccc2)c(C)n1-c1ccccc1	i	2	i	-7	22%	15%
O=C(c1ccc(Cl)cc1)N1CCc2c([nH]c3ccccc23)C1C(F)(F)F (stereo not drawn)	i	-3	i	-4	?	14%
CCc1sc(Nc2cccc(Cl)c2C)nc1-c1cc2cccc(OC)c2oc1=O	i	7	i	nt	nt	nt
Cc1ccc(CN(C(=O)COc2ccc(Cl)c(C)c2)c2ccccn2)o1	i	2	i	nt	nt	nt
O=C(O)COc1ccccc1/C=C1\SC(=O)N(Cc2ccc(F)cc2)C1=O	i	15	i	-10	4.6µM*	-8%
Cc1ccc(C(=O)c2c(N)c(C(=O)Nc3ccccc3Cl)c3ccccn23)cc1	i	-4	i	nt	nt	nt
O=c1c(Br)c(Br)cnn1-c1ccccc1	?	-11	?	-72*	?	-8%
CN(C)CCCN(C(=O)c1ccc(S(=O)(=O)N2CCc3ccccc3C2)cc1)c1nc2ccc(F)cc2s1	?	-9	?	?	4.6µM*	?
CCN(CC)C(=O)[C@H]1CC(CC(=O)NCCc2ccccn2)C(=O)N2CCc3c([nH]c4ccccc34)[C@]12C (stereo partly drawn)	i	-21	i	-55*	4%	0%
SMILES	KB-V1 cytotox	D3 ag	KB-3-1 cytotox	D3 antag	MCF10A rerep	SW480 rerep
Cc1sc2nc(C3CC3)nc(N3CCN(C(=O)c4ccc(Cl)cc4)CC3)c2c1C	18µM*	9	?	-4	?	7%
CCCOc1ccc(OCCCCNC(C)CC)cc1 (stereo not drawn)	i	2	i	-55*	27%	3%
Cc1ccc(Cl)cc1NC(=S)N/N=C/c1cccc2ccccc12	2.1µM*	-20	5.8µM*	-53*	8.2µM*	8.2µM*
O=C(CN1CCN(c2ccc(O)cc2)CC1)Nc1cc(S(=O)(=O)N2CCCCC2)ccc1Cl	8.2µM*	29	i	11	6%	-1%
C=CCN(CC=C)c1cnn(-c2nc3ccccc3[nH]2)c(=O)c1Cl	4.1µM*	2	i	16	29%	13%
COCCCC1CCN(C(=O)c2cc(COc3ccc(C)nc3)on2)CC1	nt	15	nt	36	5%	0%
Cc1cc(NC(=O)c2ccc(S(=O)(=O)N(C)C)cc2)no1	i	-2	i	14	-4%	-5%
O=C(Cc1cccs1)Nc1nnc(-c2ccc(F)cc2)s1	i	1	i	10	-3%	-8%
CCCCCCCCC(=O)N1C(C)CCC1C (stereo not drawn)	i	6	?	3	nt	nt
CCOc1ccccc1C(=O)N1CCC(c2nc3ccccc3o2)CC1	nt	9	nt	nt	nt	nt
CCOc1ccc(C(=O)NCc2nc(-c3ccc(Cl)cc3)no2)cc1OCC	i	-8	i	nt	nt	nt
O=C(CNC(=O)c1nc[nH]c1C(=O)N1CCc2ccccc2C1)OCc1ccccc1	i	40*	?	54	19%	-5%
CCN(c1ccccc1)S(=O)(=O)c1ccc(C(=O)Nc2c(C)n(C)n(-c3ccccc3)c2=O)cc1	i	-5	i	-7	-3%	1%
COc1ccc(C)cc1S(=O)(=O)n1cnc(C)c1	i	-4	i	22	-2%	-24%
N#Cc1c(-c2ccccc2)[nH]c(=S)[nH]c1=O	i	0	i	-60*	7%	-15%
CCN1CCN(c2ncnc3scc(-c4ccc(OC)cc4)c23)CC1	i	-12	?	-61*	12%	-8%
COc1ccc(N2CCN(C(=O)CSc3nc4ccccc4nc3Cc3ccc(Cl)cc3)CC2)cc1	i	-6	i	nt	nt	nt
Cn1c(SCC(=O)NC2CCCc3ccccc32)nnc1C1CC1 (stereo not drawn)	i	8	i	-3	1%	29%
O=C(CSc1ncnc2sc3c(c12)CCCCC3)NCc1ccco1	?	-2	7.3µM*!	8	4µM*	?
